Source: PubChem BioAssay AID652010 (The Scripps Research Institute Molecular Screening Center, 2013)
Screen size: about 370,000 compounds; about 4,100 (1.1%) were called active. Only a selection was taken, and actives are over-represented in it overall. Values without a mark were called inactive.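 The calls were made as follows: active = inhibition above the mean over all tested compounds plus 3 SD (cut at about 3.6% in these data); inactive = the rest.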

Test: DAX1 (NR0B1) inhibitors on StAR promoter, primary screen, cell-based, luminescence, SF-1 (NR5A1), full-length DAX-1 (AID 652010);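 also: 0% = DAX-1 cells with DMSO and 100% = cells lacking DAX-1 with DMSO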
Conditions: HEK293T StAR-luciferase reporter, SF-1/DAX-1 repression relief; at 6.8 µM; stronger effect = higher value

Point of comparison: O=S(=O)(Nc1cccc(-c2ccc(N3CCOCC3)nn2)c1)c1ccc(Cl)c(Cl)c1, inhibition 0.25%. Against it:
- C[C@@H]1ON(C)[C@H]2C[C@H]3c4[nH]c5cccc(-c6ccc7c(c6)OCO7)c5c4CCN3C[C@@H]12 — higher, 0.45%
- O=S1(=O)c2c(NCc3ccco3)cccc2Oc2ccccc2CN1Cc1cn(Cc2cccc(C(F)(F)F)c2)nn1 — lower, -0.91%
- O=C(Nc1cccc(F)c1)[C@@H]1CCCN1 — lower, -0.32%
- Cc1cc(C)cc(NC(=O)NC2CCCCCCC2)c1 — higher, 3.33%
- Clc1ccc(Cc2nnc(-c3cccs3)o2)cc1 — lower, -0.54%
- CCCN1C(=O)c2[nH]nc(-c3ccccc3)c2C1c1ccccc1 (stereo unspecified) — lower, -1.18%
- O=C(Nc1ccc(Br)cc1)OCCN1C(=O)CCC12CCC(c1ccccc1)CC2 (stereo unspecified) — higher, 0.27%
- CS(=O)(=O)N(CC(=O)Nc1ccc(F)cc1)C1CCCCC1 — lower, -0.02%
- CC(C(=O)N1CCc2ccccc21)N(C)CC(=O)Nc1ccc(F)cc1 (stereo unspecified) — lower, -0.82%
- CN(C)C(=O)CSc1n[nH]c(-c2ccco2)n1 — lower, -0.67%
- Cn1c(SCC(=O)c2cccs2)nnc1-c1ccco1 — higher, 0.71%
- C=CCN(C)CC#Cc1ccccc1 — higher, 1.58%
- O=S1(=O)c2ccc(Br)cc2OC[C@H](Cc2ccccc2)N1Cc1cn(Cc2ccccc2)nn1 — higher, 0.43%
- COc1ccc(CN(CCN2CCOCC2)C(=O)c2ccc(C)cc2)cc1OC — higher, 1.29%
- Cc1ccccc1N1CCN(CC(=O)NCc2ccc(Cl)cc2)CC1 — lower, -0.26%
- COC1=C[C@H](C(=O)NCCNC(C)=O)[C@H](C)[C@@H](c2ccccc2)CC1=O — higher, 0.48%
- CCN(CC)C(=O)CC[C@@H]1CC[C@]2(CCCN(S(=O)(=O)C3CCCCC3)C2)O1 — lower, -1.81%
- CCOC(=O)c1c(NC(=S)Nc2ccccc2)sc2c1CCN(C)C2 — lower, 0.23%
- CCOC(=O)c1cc2c(nc1NC(=S)Nc1ccccc1)CC(C)(CC)OC2 (stereo unspecified) — lower, -0.51%
- Cc1ccc(CN2CCCCC(NC(=O)C3CCCCC3)C2=O)cc1 (stereo unspecified) — lower, -1.69%
- COc1ccc(N2CCN(CCNS(=O)(=O)c3ccc(C(C)(C)C)cc3)CC2)cc1 — lower, -0.04%
- CC1(C)NC(=O)N(CC(=O)N2CCN(S(=O)(=O)c3ccccc3F)CC2)C1=O — lower, -1%
- COc1ccc([C@H]2OC(=O)C[C@H]2C(=O)N2CCN(c3ccccc3F)CC2)cc1OC — higher, 0.35%
- O=C(NCC1COc2ccccc2O1)c1ccc(NC(=O)c2cc(F)ccc2F)cc1 (stereo unspecified) — lower, -1.54%
- Cc1ccc(C(=O)Nc2nc(N)n(-c3ccccc3)n2)cc1 — higher, 0.57%
- CN(C)S(=O)(=O)c1cc(C(=O)Nc2ccn(C)n2)c(Cl)cc1Cl — lower, -0.84%
- CCC1CCc2c(sc(NC(C)=O)c2C#N)C1 (stereo unspecified) — lower, -0.35%
- N#Cc1c(NC(=O)c2ccc(N3CCOCC3)c([N+](=O)[O-])c2)sc2c1CCCC2 — higher, 0.44%
- COC(=O)C1CN(Cc2ccc(F)cc2)CCS(=O)(=O)N1Cc1ccc(Cl)cc1 (stereo unspecified) — lower, -1.11%
- CC(C)(C)OC(=O)NCc1cc(F)ccc1/C=C/S(=O)(=O)NCCc1ccccc1 — lower, -0.93%
- O=C(NNC(=S)NC1CCCCC1)c1ccccc1Cl — higher, 2.28%
- O=C(NC1CCCCCC1)C1CCN(C(=O)c2ccc(Cl)cc2)CC1 — lower, -1.38%
- CC(NCc1ccco1)C(=O)N1CCCCC1 (stereo unspecified) — lower, -0.66%
- O=S1(=O)c2ccc(Br)cc2OC[C@@H](Cc2ccccc2)N1Cc1cn(Cc2ccco2)nn1 — lower, -0.91%
- Cn1c(-c2ccccc2)c[n+]2c1CCCCC2 — lower, 0.1%
- O=C(NCCN1C(=O)S/C(=C\c2cccnc2)C1=O)c1ccc(S(=O)(=O)N2CCCC2)cc1 — lower, -0.2%
- Cc1cc(OCCCC(=O)NCCN2C(=O)S/C(=C\c3cccnc3)C2=O)ccc1Cl — lower, -0.22%
- Cc1cccc(C)c1NC(=O)c1ccc(CN2CCc3ccccc3C2)cc1 — lower, -0.37%
- Cc1cccc(OC(C)C(=O)N2CCc3ccccc3C2)c1 (stereo unspecified) — lower, -0.08%
- Cc1c(NC(=O)Nc2cccc([N+](=O)[O-])c2)c(=O)n(-c2ccccc2)n1C — lower, -3.53%
- CCOC(=O)c1c(NC(=S)SC)sc(C(=O)N2CCc3ccccc3C2)c1C — higher, 0.68%
- Nc1ncnc2c1ncn2C1OC(CO)CC1O (stereo unspecified) — lower, -1.04%
- CCC(=O)OCCCN1C(=O)CCC12CCC(c1ccccc1)CC2 (stereo unspecified) — lower, 0.13%
- O=S(=O)(Nc1ccc2nc(-c3ccco3)[nH]c2c1)c1ccccc1 — lower, -0.15%
- COc1cccc(/C=C2\CC3(OC(C)=O)CCCN2C3)c1 (stereo unspecified) — higher, 1.86%
- COc1ccc(Cn2ccc3ccc(-c4ccc5ccn(Cc6ccccc6C)c5c4)cc32)cc1 — lower, -0.33%
- COc1ccc(-n2c(SCC(=O)Nc3ccc4cn[nH]c4c3)nnc2-c2cccnc2)cc1 — lower, 0.02%

With O=C(Nc1cccc(F)c1)NC1CCCCCCC1 the inhibition was 4.46% (active).
For Clc1ccc(Nc2nc(-c3cccs3)cs2)nc1, the inhibition was 5.93% (active).
For CN(CC(=O)Nc1ccc(F)cc1)CC(=O)N1CCCCC1, the inhibition was 3.7% (active).
With Cn1c(-c2ccco2)nc2cc3ccccc3cc21 the inhibition was 4.28% (active).
In the case of Cc1cc(N=Nc2ccc3ccccc3c2)ccc1O, the inhibition is reported as 4.24% (active).
With CCOC(=O)c1cn[nH]c1NC(=S)Nc1ccccc1 the inhibition was 4.39% (active).
In the case of Cc1ccc(C(=O)Nc2ccn(C)n2)cc1, the inhibition is reported as 4.06% (active).
For N#Cc1c(NC(=O)C2CCCO2)sc2c1CCCCC2 (stereo unspecified), the inhibition was 3.86% (active).
With O=C(NC(=S)NC1CCCCC1)c1ccc(Cl)cc1 the inhibition was 7.22% (active).
In the case of COc1ccc(N2CC(C(=O)NCCN3C(=O)S/C(=C\c4cccnc4)C3=O)CC2=O)c(OC)c1 (stereo unspecified), the inhibition is reported as 4.36% (active).
In the case of O=C(Nc1cccc([N+](=O)[O-])c1)N1CCc2ccccc2C1, the inhibition is reported as 4.21% (active).
With CCc1ccc(NC(=O)N2CCc3ccccc3C2)cc1 the inhibition was 6% (active).
With O=S(=O)(Nc1ccc2nc(N3CCOCC3)sc2c1)c1ccccc1 the inhibition was 4.19% (active).
